# Source: ChEMBL document CHEMBL3988442, “University of Dundee, Small-Polar-MMV Screening Library” (2021)
# For some assays here: Results with a measured potency or affinity are listed apart.
# Experiments:
# Design in all cases: scale not given: direction of the effect not stated beside the values
# [1] = molecular target: Protein translocase subunit SecA (Escherichia coli (strain K12)) (UniProt P10408); test: Assay to Identify E. coli SecA ATPase Inhibitors; format: functional; details: 30 µM
# [2] = molecular target: T1, Ubiquitin-activating enzyme e1, putative (Leishmania donovani (strain BPK282A1)) (UniProt E9BSI1); test: Leishmania donovani Ubiquitin Activating Enzyme (LdE1); format: functional; details: 30 µM
# T1 sequence (whole entry): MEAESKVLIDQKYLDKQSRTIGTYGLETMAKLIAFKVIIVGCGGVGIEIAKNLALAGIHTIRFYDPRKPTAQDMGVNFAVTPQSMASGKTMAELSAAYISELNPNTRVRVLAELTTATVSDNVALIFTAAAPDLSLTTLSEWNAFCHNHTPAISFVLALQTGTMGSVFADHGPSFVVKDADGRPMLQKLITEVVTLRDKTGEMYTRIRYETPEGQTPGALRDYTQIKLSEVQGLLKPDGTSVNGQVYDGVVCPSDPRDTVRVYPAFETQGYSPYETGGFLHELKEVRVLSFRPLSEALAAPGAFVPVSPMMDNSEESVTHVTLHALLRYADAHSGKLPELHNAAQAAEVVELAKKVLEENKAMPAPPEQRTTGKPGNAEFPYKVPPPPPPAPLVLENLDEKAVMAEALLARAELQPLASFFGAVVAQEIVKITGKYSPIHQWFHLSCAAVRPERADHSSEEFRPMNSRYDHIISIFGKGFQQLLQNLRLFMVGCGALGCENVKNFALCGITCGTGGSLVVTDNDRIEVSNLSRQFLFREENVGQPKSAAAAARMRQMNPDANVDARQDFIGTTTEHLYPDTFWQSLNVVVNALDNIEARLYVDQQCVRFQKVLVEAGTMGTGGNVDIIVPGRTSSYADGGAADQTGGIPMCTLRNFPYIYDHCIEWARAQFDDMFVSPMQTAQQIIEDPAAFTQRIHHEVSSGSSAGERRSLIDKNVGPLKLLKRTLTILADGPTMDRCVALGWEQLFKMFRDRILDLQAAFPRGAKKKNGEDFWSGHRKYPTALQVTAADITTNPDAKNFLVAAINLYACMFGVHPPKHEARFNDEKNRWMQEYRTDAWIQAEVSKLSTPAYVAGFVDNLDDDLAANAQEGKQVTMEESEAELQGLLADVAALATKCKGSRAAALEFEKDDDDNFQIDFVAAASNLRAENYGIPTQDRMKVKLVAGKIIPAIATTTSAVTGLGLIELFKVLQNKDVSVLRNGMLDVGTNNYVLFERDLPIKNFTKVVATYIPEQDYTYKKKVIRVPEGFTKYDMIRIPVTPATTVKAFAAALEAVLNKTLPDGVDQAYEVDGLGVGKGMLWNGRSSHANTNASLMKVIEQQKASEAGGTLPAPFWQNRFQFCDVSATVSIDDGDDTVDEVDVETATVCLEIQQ
# [3] = molecular target: AMP-activated protein kinase, AMPK (Homo sapiens) (UniProt P54646+O43741+P54619+Q9UGJ0+Q9Y478+Q13131+Q9UGI9); test: AMP-dependent Kinase enzyme assay. An in vitro enzyme assay that detects ADP turnover that is directly proportional to AMPK activity. This uses naive AMPK that is activated during the assay with MK-8722; format: functional; details: 30 µM
# [4] = molecular target: Sialic acid-binding Ig-like lectin 9 (Homo sapiens) (UniProt Q9Y336); test: Hs-Siglec9 ALPHAscreen SOP 20170721; details: 10 µM
# [5] = test system: Trypanosoma cruzi; test: Trypanosoma cruzi phosphomannomutase and mannose-1-phosphate guanylyltransferase assay; format: functional; details: 10 µM
# [6] = molecular target: T2, Arginase-2, mitochondrial (Homo sapiens) (UniProt P78540); test: in vitro enzyme assay to detect the production of urea directly proportional to the activity of Arginase II; format: functional; details: 33.3 µM; further: in the data most compounds retested in dose-response had high values
# T2 sequence (whole entry): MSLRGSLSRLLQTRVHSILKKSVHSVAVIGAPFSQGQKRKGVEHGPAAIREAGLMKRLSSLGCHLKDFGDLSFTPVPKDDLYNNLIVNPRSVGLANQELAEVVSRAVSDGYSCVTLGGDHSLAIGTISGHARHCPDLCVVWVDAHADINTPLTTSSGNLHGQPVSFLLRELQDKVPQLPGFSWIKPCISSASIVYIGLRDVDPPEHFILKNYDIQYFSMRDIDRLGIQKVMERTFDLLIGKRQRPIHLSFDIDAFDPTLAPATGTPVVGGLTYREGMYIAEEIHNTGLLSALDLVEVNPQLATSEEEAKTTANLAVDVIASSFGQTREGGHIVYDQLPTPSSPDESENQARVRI
# [7] = molecular target: T3, Proteasome subunit beta (Trypanosoma cruzi) (UniProt O96673); test: Trypanosoma cruzi proteasome chymotrypsin-like activity (TcProtChymo) assay.; further: in the data most compounds retested in dose-response had high values; format: functional; details: 9.37 µM
# T3 sequence (whole entry): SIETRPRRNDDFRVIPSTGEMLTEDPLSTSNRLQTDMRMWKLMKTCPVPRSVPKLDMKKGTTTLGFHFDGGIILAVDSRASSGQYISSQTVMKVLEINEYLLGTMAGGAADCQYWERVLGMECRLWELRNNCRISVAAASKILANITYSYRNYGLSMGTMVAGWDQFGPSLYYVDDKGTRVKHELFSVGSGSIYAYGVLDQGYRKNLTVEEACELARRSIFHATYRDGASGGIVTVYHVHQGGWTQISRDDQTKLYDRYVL
# [8] = species: Homo sapiens; test: To identify inhibition of the IFN signalling (Jak-Stat) pathway via expression of an eGFP reporter gene under the control of an IFN-stimulated response element (ISRE) containing MxA promoter.; format: functional; details: 30 µM
# [9] = molecular target: T4, Tyrosyl-tRNA synthetase, putative (Trypanosoma cruzi (strain CL Brener)) (UniProt Q4DSP6); test: Trypanosoma cruzi tyrosyl tRNA synthetase (TcYRS) _High Tyrosine SOP; format: functional; details: 30 µM; further: in the data most compounds retested in dose-response had high values
# T4 sequence (whole entry): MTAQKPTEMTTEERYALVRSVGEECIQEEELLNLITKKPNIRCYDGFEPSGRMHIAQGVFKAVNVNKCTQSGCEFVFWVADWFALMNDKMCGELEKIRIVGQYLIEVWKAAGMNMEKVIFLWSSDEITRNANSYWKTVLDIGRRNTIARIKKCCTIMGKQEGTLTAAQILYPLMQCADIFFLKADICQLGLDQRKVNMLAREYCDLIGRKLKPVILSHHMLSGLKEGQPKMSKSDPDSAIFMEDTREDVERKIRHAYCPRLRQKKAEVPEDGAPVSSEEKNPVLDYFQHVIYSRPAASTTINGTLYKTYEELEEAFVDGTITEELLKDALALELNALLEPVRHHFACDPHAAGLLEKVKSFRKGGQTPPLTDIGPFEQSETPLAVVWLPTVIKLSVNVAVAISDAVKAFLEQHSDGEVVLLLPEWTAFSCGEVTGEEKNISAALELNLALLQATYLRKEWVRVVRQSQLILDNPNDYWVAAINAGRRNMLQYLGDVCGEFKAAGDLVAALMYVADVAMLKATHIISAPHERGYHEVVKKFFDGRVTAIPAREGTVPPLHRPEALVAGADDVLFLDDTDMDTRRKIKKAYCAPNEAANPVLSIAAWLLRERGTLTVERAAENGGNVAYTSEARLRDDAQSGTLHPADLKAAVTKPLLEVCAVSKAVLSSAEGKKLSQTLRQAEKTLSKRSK
# [10] = molecular target: T4, Tyrosyl-tRNA synthetase, putative (Trypanosoma cruzi (strain CL Brener)); test: Trypanosoma cruzi tyrosyl tRNA synthetase (TcYRS) SOP; format: functional; details: 30 µM
# [11] = molecular target: Chromo domain-containing protein 1 (Saccharomyces cerevisiae (strain ATCC 204508 / S288c) (Baker's yeast)) (UniProt P32657); test: ScCHD-1 Enzyme Inhibition Assay; format: functional; details: 30 µM; further: in the data most compounds retested in dose-response had high values
# Chain of Chromo domain-containing protein 1 (Saccharomyces cerevisiae (strain ATCC 204508 / S288c) (Baker's yeast)) (P32657 whole entry, the tested form may be a part): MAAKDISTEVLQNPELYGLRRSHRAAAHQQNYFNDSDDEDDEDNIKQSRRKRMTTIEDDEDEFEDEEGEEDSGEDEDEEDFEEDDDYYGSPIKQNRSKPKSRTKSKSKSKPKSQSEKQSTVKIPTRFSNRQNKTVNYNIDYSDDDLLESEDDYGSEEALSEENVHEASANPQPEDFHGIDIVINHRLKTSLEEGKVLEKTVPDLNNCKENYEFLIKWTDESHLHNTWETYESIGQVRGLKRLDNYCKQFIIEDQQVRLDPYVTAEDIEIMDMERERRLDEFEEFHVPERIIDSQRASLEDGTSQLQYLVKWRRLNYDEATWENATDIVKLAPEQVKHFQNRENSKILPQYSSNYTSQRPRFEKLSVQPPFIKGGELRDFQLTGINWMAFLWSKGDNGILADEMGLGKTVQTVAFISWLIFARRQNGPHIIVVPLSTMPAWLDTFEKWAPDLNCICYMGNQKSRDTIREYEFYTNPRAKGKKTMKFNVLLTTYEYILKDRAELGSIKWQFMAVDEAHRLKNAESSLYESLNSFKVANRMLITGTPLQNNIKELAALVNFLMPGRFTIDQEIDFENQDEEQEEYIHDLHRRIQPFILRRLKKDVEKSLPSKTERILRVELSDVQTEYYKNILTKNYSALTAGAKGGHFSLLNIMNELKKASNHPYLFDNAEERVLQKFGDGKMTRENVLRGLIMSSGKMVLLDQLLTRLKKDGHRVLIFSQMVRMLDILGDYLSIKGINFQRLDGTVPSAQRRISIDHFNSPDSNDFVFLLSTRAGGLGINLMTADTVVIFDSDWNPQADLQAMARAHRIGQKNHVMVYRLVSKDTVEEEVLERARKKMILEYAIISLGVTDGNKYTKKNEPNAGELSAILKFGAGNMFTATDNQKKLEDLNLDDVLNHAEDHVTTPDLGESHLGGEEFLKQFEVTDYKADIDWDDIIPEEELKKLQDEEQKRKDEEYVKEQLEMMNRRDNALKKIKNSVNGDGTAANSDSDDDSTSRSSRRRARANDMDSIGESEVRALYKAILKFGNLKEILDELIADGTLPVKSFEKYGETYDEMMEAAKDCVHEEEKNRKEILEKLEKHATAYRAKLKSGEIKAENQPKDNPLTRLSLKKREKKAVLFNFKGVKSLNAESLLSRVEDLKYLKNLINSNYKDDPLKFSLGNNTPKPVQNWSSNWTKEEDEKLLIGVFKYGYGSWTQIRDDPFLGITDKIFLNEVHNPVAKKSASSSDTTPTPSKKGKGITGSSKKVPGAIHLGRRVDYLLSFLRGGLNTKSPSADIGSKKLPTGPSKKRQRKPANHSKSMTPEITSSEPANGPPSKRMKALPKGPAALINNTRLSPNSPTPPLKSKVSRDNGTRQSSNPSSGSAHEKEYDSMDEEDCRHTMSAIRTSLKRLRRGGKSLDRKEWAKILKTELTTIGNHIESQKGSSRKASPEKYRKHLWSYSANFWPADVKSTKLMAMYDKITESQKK
# Chain of Protein translocase subunit SecA (Escherichia coli (strain K12)) (P10408 whole entry): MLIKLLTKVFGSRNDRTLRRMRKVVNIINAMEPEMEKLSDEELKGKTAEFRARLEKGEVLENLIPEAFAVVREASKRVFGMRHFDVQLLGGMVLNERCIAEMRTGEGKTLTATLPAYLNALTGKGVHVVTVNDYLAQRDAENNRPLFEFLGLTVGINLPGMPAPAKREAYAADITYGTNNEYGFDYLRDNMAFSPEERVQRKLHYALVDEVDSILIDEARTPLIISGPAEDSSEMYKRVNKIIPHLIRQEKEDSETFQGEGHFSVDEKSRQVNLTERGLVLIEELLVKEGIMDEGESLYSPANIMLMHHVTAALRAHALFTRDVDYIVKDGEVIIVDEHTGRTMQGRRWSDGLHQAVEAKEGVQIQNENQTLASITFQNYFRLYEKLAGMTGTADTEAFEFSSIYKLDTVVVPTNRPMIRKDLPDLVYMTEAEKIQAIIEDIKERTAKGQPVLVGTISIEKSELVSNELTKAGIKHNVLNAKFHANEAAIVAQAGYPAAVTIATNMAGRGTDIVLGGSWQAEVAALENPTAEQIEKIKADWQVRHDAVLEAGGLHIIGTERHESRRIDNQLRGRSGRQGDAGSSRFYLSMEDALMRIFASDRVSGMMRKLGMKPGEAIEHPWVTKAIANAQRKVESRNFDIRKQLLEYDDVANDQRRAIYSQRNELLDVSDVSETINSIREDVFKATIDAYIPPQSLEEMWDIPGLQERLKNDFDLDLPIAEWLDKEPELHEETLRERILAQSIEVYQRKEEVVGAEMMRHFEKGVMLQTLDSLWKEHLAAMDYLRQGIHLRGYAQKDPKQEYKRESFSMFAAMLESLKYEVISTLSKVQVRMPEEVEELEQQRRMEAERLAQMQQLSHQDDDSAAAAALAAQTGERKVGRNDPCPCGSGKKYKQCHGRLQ
# Chain of Sialic acid-binding Ig-like lectin 9 (Homo sapiens) (Q9Y336 whole entry): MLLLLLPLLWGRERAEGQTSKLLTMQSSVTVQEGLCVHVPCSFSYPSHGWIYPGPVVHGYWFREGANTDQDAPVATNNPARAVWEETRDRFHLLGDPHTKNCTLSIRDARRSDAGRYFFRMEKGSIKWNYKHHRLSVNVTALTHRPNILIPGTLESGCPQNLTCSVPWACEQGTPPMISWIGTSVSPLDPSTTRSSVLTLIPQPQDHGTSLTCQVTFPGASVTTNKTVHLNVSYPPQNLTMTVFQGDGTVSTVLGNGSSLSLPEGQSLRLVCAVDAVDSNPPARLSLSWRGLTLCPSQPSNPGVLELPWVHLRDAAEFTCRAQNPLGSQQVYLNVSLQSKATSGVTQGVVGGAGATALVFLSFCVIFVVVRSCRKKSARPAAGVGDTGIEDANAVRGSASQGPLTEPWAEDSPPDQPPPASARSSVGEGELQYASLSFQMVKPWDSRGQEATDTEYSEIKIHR
SMILES,Percent Effect [1] [%],Percent Effect [2] [%],Percent Effect [3] [%],Percent Effect [4] [%],Percent Effect [5] [%],Percent Effect [6] [%],Percent Effect [7] [%],Percent Effect [8] [%],Percent Effect [9] [%],Percent Effect [10] [%],Percent Effect [11] [%]
COCc1ccc(CN2CCC(O)(Cn3ccc4ncccc43)CC2)o1,-1.21,2.67,-2.95,1.83,5.51,0.233,9.07,7.16,2.13,3.85,-6.45
CCOCCN1CCn2c(C)nnc2C1,2.73,19,2.63,-1.98,-5.03,-3.23,13.9,11.9,4.17,12.7,-27.4
O=S(=O)(Nc1cnn(C2CCOCC2)c1)c1ccc(F)c(F)c1,-2.82,-2.6,-3.09,9.32,-5.03,-8.39,8.01,-0.875,-1.06,3.85,-2.49
CCOc1ccccc1OC1CCN(C(=O)c2nc(=O)[nH][nH]2)CC1,-5.6,18.4,-5.81,1.22,10.5,-3.06,13.9,18.1,6.37,19.5,-9.11
CC(C)c1csc(C2CCCN(C(=O)Cn3ccccc3=O)C2)n1 (stereo unspecified),-2.92,2.63,1.07,-4.27,8.27,-1.92,3.68,10.9,0.49,9.76,-9.15
CNc1cc(N2CCCC2CNCc2ccc(Cl)o2)ncn1 (stereo unspecified),-6.85,13.5,-2.54,43.1,8.98,16.2,18.9,22,15.8,23.2,89.7
c1nc2c(c(C3CC3)n1)CCN(Cc1ccoc1)CC2,0.0846,19.2,-4.87,5.4,5.56,-0.798,6.59,5.88,8.33,23.5,-3.03
CCOCC(O)CN1CCN(C(=O)C2CC2)CC1 (stereo unspecified),-3.95,16.2,86.5,-5.78,1.04,-8.42,2.52,10.7,9.36,16.1,-7.42
CN(C)C(CNC(=O)c1cc2c([nH]c1=O)CCCC2=O)c1ccsc1 (stereo unspecified),-5.23,16.2,-3.65,17.4,4.55,-0.554,2.51,1.27,5.94,18.3,45
Cc1nccc(-c2cccc(NCC(=O)N3CCCCCCC3)c2)n1,-8,-5.26,11.7,-8.15,-0.28,-0.36,5.16,28.6,2.46,-1.24,-1.53
CN(CCNC(=O)N1CCN(Cc2ccon2)CC1)C1CCCC1,-7,2.67,3.19,-0.946,1.85,4.69,-2.27,4.26,4.92,8.64,-1.28
CCC(=O)N1CCCC(c2cc(Nc3ncccn3)nc(C)n2)C1 (stereo unspecified),-3.27,1.35,13.2,-0.199,-1.58,-5.8,10.6,-1.71,6.45,11.7,-6.06
COc1cccc(CN(C)C(=O)CN2CCN(c3nccn3C)CC2)c1,-1.77,8,-12.7,7.67,3.99,14.1,20.6,1.29,10.4,21,-3.45
CC(C)N1CCC(CNCc2c[nH]nc2C(C)(C)C)C1 (stereo unspecified),-2.43,29.7,-3.65,-3.23,5.19,-14.4,17.1,22,9.36,23.5,-10.6
Cc1cc2ccccc2n1CCC(=O)NCc1ncc[nH]1,-2.35,14.9,6.43,-8.05,-4.74,-1.16,15.6,13.5,11.8,16.9,-9.55
CC(=O)N1CCN(C(=O)C(C)n2cncn2)CC1 (stereo unspecified),-3.75,8.86,5.62,3.27,1.13,-1.5,10.3,1.42,5.21,12.7,-21.9
